Among the data in PubChem BioAssay (Tox21) are Potency, activity, negative = inhibition and activity change, negative = inhibition values, retold here.

Test [1] concerns the target Acetylcholinesterase (Homo sapiens) (UniProt P22303). The test is described as follows: Acetylcholinesterase (AChE) small molecule antagonists: colormetric cell-based qHTS assay (AID 1347395). Also: nearly all actives have a fitted effect of over 30% in size. Also: potency is read from the fitted curve at half-maximal effect. The gist of the method: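 SH-SY5Y cells, plated overnight at 37 C, were exposed to compounds for 30 min at 37 C and 5% CO2. Acetylthiocholine plus DTNB was then added, and thiocholine from endogenous AChE was quantified colorimetrically after 90 min at 37 C.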
A general note: In qHTS, concentration-response curves come from the screen itself.

Test [2] has the same target. The test is described as follows: Acetylcholinesterase (AChE) small molecule antagonists: enzyme-based qHTS assay (AID 1347397). Also: nearly all actives have a fitted effect of over 55% in size. Also: potency is read from the fitted curve at half-maximal effect. To be noted: Potency: AChE enzyme activity inhibition; outcome: AChE enzyme activity inhibition. Put shortly: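 Tox21 library chemicals are tested in qHTS format against recombinant human AChE. The enzyme, dispensed at 50 mU/mL, sits with compound for 30 min at room temperature. A DTNB–acetylthiocholine cocktail follows, and colour is read after 10 min.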

For test [3] the target is unchanged. The test is described as follows: Acetylcholinesterase (AChE) small molecule antagonists: fluorescence cell-based qHTS assay (AID 1347398). Also: nearly all actives have a fitted effect of over 50% in size. Also: potency is read from the fitted curve at half-maximal effect. To be noted: Potency: AChE activity; outcome: AChE activity. Put shortly: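 Cellular AChE inhibition: SH-SY5Y cells treated with test chemical for 30 min at 37 C, then acetylthiocholine hydrolysis followed over 40 min at room temperature via thiocholine-reactive Thiolite Green fluorescence (490/520 nm).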

Test [4] has the same target. Description: Acetylcholinesterase (AChE) small molecule antagonists: enzyme-based qHTS assay with human liver microsomes (AID 1347399). Also: nearly all actives have a fitted effect of over 60% in size. To be noted: Potency: qHTS inhibition; outcome: qHTS inhibition. Put shortly: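 Recombinant human AChE (50 mU/mL in the enzyme mix) and human liver microsomes (0.25 mg/mL final) were preincubated with compound and NADPH (0.25 mg/mL final) for 30 min at 37 C. Acetylthiocholine/DTNB was then added; thiocholine was read colorimetrically after 10 min at room temperature.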

Records with an inconclusive call do not appear. Some compounds were tested as several samples or in several runs, with calls that do not always agree. Activity calls are given as the source filed them. Calls follow the shape of the full dose curve.
% is scaled to controls: 0 for no effect and ±100 for the full control effect.

Acetylcholinesterase (Homo sapiens), sequence (P22303 whole entry, looked up): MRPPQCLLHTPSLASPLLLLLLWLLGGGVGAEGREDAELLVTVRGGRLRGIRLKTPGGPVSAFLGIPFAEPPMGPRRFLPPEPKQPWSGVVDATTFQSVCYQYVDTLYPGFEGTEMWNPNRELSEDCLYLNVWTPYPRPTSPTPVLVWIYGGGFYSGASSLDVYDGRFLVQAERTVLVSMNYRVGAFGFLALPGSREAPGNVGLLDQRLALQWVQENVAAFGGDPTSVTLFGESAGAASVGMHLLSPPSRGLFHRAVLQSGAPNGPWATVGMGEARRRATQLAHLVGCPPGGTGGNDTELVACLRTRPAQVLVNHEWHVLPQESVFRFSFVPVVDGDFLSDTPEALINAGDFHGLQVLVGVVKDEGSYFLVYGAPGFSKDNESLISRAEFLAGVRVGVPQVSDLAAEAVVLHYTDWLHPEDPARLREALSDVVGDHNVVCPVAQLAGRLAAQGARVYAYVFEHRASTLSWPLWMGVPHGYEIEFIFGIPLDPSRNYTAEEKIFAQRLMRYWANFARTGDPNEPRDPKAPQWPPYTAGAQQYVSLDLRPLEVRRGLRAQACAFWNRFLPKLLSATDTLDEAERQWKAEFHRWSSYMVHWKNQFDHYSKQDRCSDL

On to `COC(=O)CC(C)CCC=C(C)C` (stereo not drawn), for which the Potency result in test [1], in test [2], in test [3] and in test [4] was “inactive” in each case.
Turning to `Nc1cc([N+](=O)[O-])ccc1Cl`, the Potency entry in test [1], in test [2], in test [3] and in test [4] was “inactive” in each case.
In the case of `Cc1c(F)c(N2CCNC(C)C2)cc2c1c(=O)c(C(=O)O)cn2C1CC1` (stereo not drawn), the Potency entry in test [1], in test [2], in test [3] and in test [4] was “inactive” in each case.
With `C=C[C@H]1CN2CC[C@H]1C[C@@H]2[C@@H](O)c1ccnc2ccc(OC)cc12`, the Potency entry in test [1], in test [2], in test [3] and in test [4] was “inactive” each time.
For the molecule `O=Cc1ccc(CO)o1`, the Potency entry in test [1], in test [2], in test [3] and in test [4] was “inactive” throughout.
As for `CC(=O)C1=C(C)[C@@H]2C[C@@]3(C1)[C@H](C)CC[C@H]3C2(C)C`, the Potency result in test [1], in test [2], in test [3] and in test [4] was “inactive” each time.
For `CCCCOC(=O)c1ccccc1C(=O)OCC(CC)CCCC` (stereo not drawn), the Potency result in test [1], in test [2], in test [3] and in test [4] was “inactive” each time.
For `N#Cc1cc2ccccc2c2ccccc12`, the Potency entry in test [1], in test [2], in test [3] and in test [4] was “inactive” throughout.
As for `Oc1ccc(CCNCCCCCCNCCc2ccccc2)cc1O`, the Potency is 7.76 µM (active) in test [1], 27.5 µM (active) in test [2] and 13.8 µM (active) in test [3]. In addition, the Potency entry in test [4] was “inactive”.
Regarding `CCCOCC(C)O` (stereo not drawn), the Potency entry in test [1], in test [2], in test [3] and in test [4] was “inactive” each time.
As to `CC(C)(C)NCCO`, the Potency result in test [1], in test [2], in test [3] and in test [4] was “inactive” in each case.
As for `Cc1ccc(Nc2c(F)cccc2Cl)c(CC(=O)O)c1`, the Potency entry in test [1], in test [2], in test [3] and in test [4] was “inactive” in each case.
For `c1cc(C(c2ccc(OCC3CO3)cc2)c2ccc(OCC3CO3)cc2)ccc1OCC1CO1` (stereo not drawn), the Potency entry in test [1], in test [2], in test [3] and in test [4] was “inactive” throughout.
Regarding `O=C(O)c1ccc(OCCCOc2ccc(C(=O)O)cc2)cc1`, the Potency result in test [1], in test [2], in test [3] and in test [4] was “inactive” throughout.
Consider `CC(CN)CCCN` (stereo not drawn), for which the Potency entry in test [1], in test [2], in test [3] and in test [4] was “inactive” in each case.
Consider `CC(C)(C)CC(C)(C)c1ccccc1O`, for which the Potency entry in test [1], in test [2], in test [3] and in test [4] was “inactive” each time.
Regarding `C=CCCC(=O)/C=C/C1C(C)=CCCC1(C)C` (stereo not drawn), the Potency entry in test [1], in test [2], in test [3] and in test [4] was “inactive” in each case.
Take `CCN1CCN(c2cc(-c3ccc(F)cc3)c3c(n2)CCCCCC3)CC1`: the activity, negative = inhibition in test [1] was 2.78% [at 23.6 µM] (inactive). Besides, the activity change, negative = inhibition is 1.01% [at 23.6 µM] (inactive) in test [2], 7.25% [at 23.8 µM] (inactive) in test [3] and -1.12% [at 23.6 µM] (inactive) in test [4].
`CCCCCCC(=O)c1ccccc1`: the Potency result in test [1], in test [2], in test [3] and in test [4] was “inactive” each time.
As to `OCC1CC2CC1C1CCC(CO)C21` (stereo not drawn), the Potency result in test [1], in test [2], in test [3] and in test [4] was “inactive” throughout.
Take `Nc1ccc(S(=O)(=O)c2ccc(N)cc2)cc1`: the Potency entry in test [1], in test [2], in test [3] and in test [4] was “inactive” each time.
As for `O=C1O[C@H]([C@H](O)CO)C(O)=C1O`, the Potency result in test [1], in test [2], in test [3] and in test [4] was “inactive” throughout.
Turning to `OCC(CO)(CO)COCC(CO)(CO)CO`, the Potency entry in test [1], in test [2], in test [3] and in test [4] was “inactive” each time.
Regarding `CCOCC(=O)O`, the Potency in test [1] was 36.4 µM (active) and inactive. For the same molecule, the Potency result in test [2], in test [3] and in test [4] was “inactive” throughout.
Regarding `Cc1cccc(Oc2ccccc2)c1`, the Potency result in test [1], in test [2], in test [3] and in test [4] was “inactive” each time.
In the case of `COC(=O)c1ccc([N+](=O)[O-])cc1`, the Potency entry in test [1], in test [2], in test [3] and in test [4] was “inactive” in each case.
In the case of `C=CC(=O)OCC(O)COc1ccccc1` (stereo not drawn), the Potency result in test [1], in test [2], in test [3] and in test [4] was “inactive” each time.
For the molecule `O=C(O)P(=O)(O)O`, the Potency entry in test [1], in test [2], in test [3] and in test [4] was “inactive” in each case.
As to `CC(=O)Nc1c(I)cc(I)c(C(=O)O)c1I`, the Potency result in test [1], in test [2], in test [3] and in test [4] was “inactive” each time.
Regarding `CCCCCCCCOCCC#N`, the Potency result in test [1], in test [2], in test [3] and in test [4] was “inactive” throughout.
For the molecule `CCCCC/C=C\C/C=C\CCCCCCCC(=O)O`, the Potency result in test [1], in test [2], in test [3] and in test [4] was “inactive” in each case.
As for `CCc1ccc(O)cc1`, the Potency entry in test [1], in test [2], in test [3] and in test [4] was “inactive” each time.
On to `CCCCCOC(=O)COc1cc(N2C(=O)C3=C(CCCC3)C2=O)c(F)cc1Cl`, for which the Potency entry in test [1], in test [2], in test [3] and in test [4] was “inactive” each time.
In the case of `CCCC/C=C\CCCCCCCCCC=O`, the Potency entry in test [1], in test [2], in test [3] and in test [4] was “inactive” in each case.
With `CC1(N)CCC(C(C)(C)N)CC1` (stereo not drawn), the Potency result in test [1], in test [2], in test [3] and in test [4] was “inactive” throughout.
With `Brc1ccccn1`, the Potency entry in test [1], in test [2], in test [3] and in test [4] was “inactive” in each case.
For `Cc1cc(CCC(=O)OCCOCCOCCOC(=O)CCc2cc(C)c(O)c(C(C)(C)C)c2)cc(C(C)(C)C)c1O`, the Potency result in test [1], in test [2], in test [3] and in test [4] was “inactive” in each case.
